Reference: paper PMC7862700, “An all-to-all approach to the identification of sequence-specific readers for epigenetic DNA modifications on cytosine”

Assays:
Assay in all cases: DAPPL (digital affinity profiling via proximity ligation, sequencing); 10 mM Tris-HCl pH 7.5, 50 mM NaCl, 1 mM DTT, 4% glycerol, room temperature, 30 min; GST-TFs on glutathione beads, 16-mer random dsDNA library, 0.1% formaldehyde crosslink after washing; high values mean tight binding
[1] = molecular target: T1, FLI1 (Homo sapiens, UniProt Q01543 1-452); conditions: protein: recombinant; tags: N-terminal GST; dsDNA, one strand shown
T1 sequence: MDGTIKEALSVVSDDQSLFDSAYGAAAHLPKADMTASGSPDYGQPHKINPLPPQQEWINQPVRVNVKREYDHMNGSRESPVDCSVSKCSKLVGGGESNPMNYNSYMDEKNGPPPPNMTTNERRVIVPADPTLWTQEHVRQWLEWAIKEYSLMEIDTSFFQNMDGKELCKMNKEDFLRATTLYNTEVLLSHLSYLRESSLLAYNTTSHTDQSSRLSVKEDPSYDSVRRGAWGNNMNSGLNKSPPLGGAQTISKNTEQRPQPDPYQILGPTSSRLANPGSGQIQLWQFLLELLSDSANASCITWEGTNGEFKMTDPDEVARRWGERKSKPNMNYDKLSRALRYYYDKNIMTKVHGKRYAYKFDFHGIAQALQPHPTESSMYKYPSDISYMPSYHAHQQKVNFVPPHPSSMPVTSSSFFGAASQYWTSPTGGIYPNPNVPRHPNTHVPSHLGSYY
Method in brief: (§1)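 A tag-only sample was pooled with DNA-barcoded human transcription factors that had been expressed in yeast as GST fusions and captured on glutathione beads. The pools were incubated for 30 min at room temperature with 200 nmole of a random double-stranded 16-mer DNA library in Tris/NaCl/DTT/glycerol buffer, then washed, crosslinked with 0.1% formaldehyde, proximity-ligated (BsaI/T4 ligase, 1 h, 37 °C), PCR-amplified and sequenced on an Illumina NextSeq500. Binding signal is each hexamer's read frequency for a factor divided by its frequency for the tag-only sample.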

[2] = molecular target: T2, ELK1 (Homo sapiens, UniProt P19419 1-428); conditions: protein: recombinant; tags: N-terminal GST; dsDNA, one strand shown
T2 sequence: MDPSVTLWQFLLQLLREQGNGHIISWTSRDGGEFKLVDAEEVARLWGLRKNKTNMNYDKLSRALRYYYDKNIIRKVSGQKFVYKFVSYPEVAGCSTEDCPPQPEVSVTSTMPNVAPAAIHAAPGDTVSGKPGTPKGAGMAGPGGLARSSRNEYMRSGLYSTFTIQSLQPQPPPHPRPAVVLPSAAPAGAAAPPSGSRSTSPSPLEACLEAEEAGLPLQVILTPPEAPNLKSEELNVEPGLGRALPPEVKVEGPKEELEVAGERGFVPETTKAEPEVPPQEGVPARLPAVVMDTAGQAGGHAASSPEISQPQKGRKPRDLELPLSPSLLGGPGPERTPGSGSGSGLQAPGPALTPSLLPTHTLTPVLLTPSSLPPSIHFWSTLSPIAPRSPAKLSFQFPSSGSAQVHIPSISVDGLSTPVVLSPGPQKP
Method in brief: as §1

[3] = molecular target: T3, GABPA (Homo sapiens, UniProt Q06546 1-454); conditions: protein: recombinant; tags: N-terminal GST; dsDNA, one strand shown
T3 sequence: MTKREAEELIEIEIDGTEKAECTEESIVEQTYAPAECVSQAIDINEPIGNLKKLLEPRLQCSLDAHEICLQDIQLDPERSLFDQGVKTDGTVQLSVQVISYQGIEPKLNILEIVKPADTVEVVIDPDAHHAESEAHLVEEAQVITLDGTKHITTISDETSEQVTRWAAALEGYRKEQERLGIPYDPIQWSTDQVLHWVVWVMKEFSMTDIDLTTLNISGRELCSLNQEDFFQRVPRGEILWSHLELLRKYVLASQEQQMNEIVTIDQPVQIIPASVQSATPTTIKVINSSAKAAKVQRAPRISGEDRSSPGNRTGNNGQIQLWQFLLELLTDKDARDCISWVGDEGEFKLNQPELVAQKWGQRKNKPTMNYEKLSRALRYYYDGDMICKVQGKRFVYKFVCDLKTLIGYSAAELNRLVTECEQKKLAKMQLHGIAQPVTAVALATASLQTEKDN
Method in brief: as §1

[4] = molecular target: T4, ERG (Homo sapiens, UniProt P11308 1-479); conditions: protein: recombinant; tags: N-terminal GST; dsDNA, one strand shown
T4 sequence: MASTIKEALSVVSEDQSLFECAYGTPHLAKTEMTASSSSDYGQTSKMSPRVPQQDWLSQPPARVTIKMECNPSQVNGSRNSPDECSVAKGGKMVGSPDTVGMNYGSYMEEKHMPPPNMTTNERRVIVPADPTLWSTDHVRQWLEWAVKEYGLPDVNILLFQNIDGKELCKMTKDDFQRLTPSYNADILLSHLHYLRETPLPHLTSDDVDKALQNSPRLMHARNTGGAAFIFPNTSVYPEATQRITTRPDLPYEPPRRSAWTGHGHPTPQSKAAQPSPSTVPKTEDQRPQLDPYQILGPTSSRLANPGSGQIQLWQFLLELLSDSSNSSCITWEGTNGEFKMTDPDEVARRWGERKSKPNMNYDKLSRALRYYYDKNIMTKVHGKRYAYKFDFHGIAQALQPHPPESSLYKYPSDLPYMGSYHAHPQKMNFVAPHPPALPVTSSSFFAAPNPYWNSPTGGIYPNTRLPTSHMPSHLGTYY
Method in brief: as §1

[5] = molecular target: ELF1 (Homo sapiens, UniProt P32519 1-619); conditions: protein: recombinant; tags: N-terminal GST; dsDNA, one strand shown
Method in brief: as §1

[6] = molecular target: T5, EHF (Homo sapiens, UniProt Q9NZC4 1-300); conditions: protein: recombinant; tags: N-terminal GST; dsDNA, one strand shown
T5 sequence: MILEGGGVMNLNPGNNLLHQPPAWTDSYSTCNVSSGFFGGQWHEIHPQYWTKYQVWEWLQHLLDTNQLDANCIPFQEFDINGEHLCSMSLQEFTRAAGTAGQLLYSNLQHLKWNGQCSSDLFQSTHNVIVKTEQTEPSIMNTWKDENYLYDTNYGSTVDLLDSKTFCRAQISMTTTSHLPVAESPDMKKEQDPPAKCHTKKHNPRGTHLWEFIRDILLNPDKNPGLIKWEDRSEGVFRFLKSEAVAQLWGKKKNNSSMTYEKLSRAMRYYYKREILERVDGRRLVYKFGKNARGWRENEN
Method in brief: as §1

[7] = molecular target: SPI1 (Homo sapiens, UniProt P17947 1-270); conditions: protein: recombinant; tags: N-terminal GST; dsDNA, one strand shown
Method in brief: as §1

[8] = molecular target: SPIB (Homo sapiens, UniProt Q01892 1-262); conditions: protein: recombinant; tags: N-terminal GST; dsDNA, one strand shown
Method in brief: as §1

[9] = molecular target: T6, ELK3 (Homo sapiens, UniProt P41970 1-407); conditions: protein: recombinant; tags: N-terminal GST; dsDNA, one strand shown
T6 sequence: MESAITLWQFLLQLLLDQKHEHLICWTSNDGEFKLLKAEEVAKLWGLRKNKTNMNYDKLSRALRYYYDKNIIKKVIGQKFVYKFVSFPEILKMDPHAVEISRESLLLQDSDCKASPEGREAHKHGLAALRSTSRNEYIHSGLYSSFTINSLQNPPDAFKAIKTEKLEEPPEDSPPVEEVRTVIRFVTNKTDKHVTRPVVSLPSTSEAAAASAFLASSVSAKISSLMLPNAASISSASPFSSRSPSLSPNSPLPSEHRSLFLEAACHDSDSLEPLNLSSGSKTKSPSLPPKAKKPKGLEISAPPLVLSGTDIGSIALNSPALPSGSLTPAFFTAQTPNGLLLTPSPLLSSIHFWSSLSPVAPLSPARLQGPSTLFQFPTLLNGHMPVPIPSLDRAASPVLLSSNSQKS
Method in brief: as §1

[10] = molecular target: T7, FEV (Homo sapiens, UniProt Q99581 1-238); conditions: protein: recombinant; tags: N-terminal GST; dsDNA, one strand shown
T7 sequence: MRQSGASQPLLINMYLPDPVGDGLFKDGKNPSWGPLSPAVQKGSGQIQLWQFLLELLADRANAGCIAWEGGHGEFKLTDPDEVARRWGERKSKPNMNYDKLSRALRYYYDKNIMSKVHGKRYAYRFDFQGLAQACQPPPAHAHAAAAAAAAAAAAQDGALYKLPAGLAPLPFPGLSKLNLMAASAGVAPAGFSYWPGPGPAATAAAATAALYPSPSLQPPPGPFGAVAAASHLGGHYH
Method in brief: as §1

[11] = molecular target: ETV5 (Homo sapiens, UniProt P41161 1-510); conditions: protein: recombinant; tags: N-terminal GST; dsDNA, one strand shown
Method in brief: as §1

[12] = molecular target: HSF1 (Homo sapiens, UniProt Q00613 1-529); conditions: protein: recombinant; tags: N-terminal GST; chain copies: 3; dsDNA, one strand shown
Method in brief: as §1

[13] = molecular target: ELF4 (Homo sapiens, UniProt Q99607 1-663); conditions: protein: recombinant; tags: N-terminal GST; dsDNA, one strand shown
Method in brief: as §1

[14] = molecular target: T8, ETV2 (Homo sapiens, UniProt O00321 1-342); conditions: protein: recombinant; tags: N-terminal GST; dsDNA, one strand shown
T8 sequence: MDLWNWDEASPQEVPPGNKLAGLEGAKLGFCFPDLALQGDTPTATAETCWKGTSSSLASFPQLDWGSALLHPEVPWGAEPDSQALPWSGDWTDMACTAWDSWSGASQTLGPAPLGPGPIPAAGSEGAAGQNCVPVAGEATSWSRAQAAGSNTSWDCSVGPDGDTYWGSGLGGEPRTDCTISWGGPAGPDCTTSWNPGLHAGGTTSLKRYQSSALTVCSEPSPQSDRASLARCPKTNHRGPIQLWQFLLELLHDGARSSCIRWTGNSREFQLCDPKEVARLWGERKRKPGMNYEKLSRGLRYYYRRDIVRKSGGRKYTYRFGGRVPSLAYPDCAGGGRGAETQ
Method in brief: as §1

[15] = molecular target: T9, ELF3 (Homo sapiens, UniProt P78545 1-371); conditions: protein: recombinant; tags: N-terminal GST; dsDNA, one strand shown
T9 sequence: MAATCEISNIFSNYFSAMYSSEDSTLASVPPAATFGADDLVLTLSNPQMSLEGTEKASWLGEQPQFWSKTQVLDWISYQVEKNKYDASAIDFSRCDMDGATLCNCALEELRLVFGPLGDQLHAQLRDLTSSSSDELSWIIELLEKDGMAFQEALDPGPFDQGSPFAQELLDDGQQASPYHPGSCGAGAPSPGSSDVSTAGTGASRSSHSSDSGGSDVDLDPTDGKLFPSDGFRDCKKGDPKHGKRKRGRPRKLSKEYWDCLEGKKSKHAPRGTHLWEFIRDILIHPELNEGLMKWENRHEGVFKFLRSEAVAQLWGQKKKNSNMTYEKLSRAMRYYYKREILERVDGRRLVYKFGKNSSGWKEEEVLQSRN
Method in brief: as §1

[16] = molecular target: CRX (Homo sapiens, UniProt O43186 1-299); conditions: protein: recombinant; tags: N-terminal GST; dsDNA, one strand shown
Method in brief: as §1

Sequence of CRX (O43186 whole entry): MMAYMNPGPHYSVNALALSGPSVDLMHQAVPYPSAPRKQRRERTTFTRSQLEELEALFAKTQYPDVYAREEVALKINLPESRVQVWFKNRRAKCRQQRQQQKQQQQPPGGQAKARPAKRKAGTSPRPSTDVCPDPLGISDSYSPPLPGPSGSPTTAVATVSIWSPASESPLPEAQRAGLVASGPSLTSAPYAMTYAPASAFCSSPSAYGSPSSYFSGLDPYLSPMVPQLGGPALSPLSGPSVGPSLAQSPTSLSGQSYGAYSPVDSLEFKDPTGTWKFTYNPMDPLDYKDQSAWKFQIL
Sequence of HSF1 (Q00613 whole entry): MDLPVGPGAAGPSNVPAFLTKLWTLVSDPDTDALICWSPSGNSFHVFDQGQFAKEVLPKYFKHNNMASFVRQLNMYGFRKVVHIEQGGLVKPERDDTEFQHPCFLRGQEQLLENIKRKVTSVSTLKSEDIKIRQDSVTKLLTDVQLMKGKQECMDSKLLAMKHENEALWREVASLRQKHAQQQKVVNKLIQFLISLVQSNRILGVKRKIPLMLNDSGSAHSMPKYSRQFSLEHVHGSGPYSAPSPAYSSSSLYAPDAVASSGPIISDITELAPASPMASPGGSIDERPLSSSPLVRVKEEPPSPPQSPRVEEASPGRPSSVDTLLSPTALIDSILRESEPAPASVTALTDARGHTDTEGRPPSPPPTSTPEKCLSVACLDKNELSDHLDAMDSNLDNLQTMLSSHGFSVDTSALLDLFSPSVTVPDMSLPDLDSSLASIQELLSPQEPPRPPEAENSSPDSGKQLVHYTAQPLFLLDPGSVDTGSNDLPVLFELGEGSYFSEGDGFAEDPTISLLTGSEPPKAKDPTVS
Sequence of ELF4 (Q99607 whole entry): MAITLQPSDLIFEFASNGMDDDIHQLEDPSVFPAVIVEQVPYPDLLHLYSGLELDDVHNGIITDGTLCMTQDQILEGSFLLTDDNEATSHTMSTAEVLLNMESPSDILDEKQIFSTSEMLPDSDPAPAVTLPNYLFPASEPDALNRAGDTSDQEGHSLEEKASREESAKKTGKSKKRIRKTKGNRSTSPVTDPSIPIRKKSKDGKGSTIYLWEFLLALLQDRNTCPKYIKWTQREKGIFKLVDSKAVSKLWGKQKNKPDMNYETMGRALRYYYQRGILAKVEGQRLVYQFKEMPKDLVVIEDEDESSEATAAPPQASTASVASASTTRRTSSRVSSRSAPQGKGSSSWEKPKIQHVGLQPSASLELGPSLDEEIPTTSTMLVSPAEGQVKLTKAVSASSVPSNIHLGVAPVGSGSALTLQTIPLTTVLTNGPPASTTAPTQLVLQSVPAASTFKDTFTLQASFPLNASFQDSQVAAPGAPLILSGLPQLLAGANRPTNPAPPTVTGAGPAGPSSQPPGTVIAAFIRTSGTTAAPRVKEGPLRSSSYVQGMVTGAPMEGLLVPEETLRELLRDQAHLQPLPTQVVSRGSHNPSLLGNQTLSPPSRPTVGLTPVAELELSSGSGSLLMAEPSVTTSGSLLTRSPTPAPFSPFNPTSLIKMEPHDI
Sequence of ETV5 (P41161 whole entry): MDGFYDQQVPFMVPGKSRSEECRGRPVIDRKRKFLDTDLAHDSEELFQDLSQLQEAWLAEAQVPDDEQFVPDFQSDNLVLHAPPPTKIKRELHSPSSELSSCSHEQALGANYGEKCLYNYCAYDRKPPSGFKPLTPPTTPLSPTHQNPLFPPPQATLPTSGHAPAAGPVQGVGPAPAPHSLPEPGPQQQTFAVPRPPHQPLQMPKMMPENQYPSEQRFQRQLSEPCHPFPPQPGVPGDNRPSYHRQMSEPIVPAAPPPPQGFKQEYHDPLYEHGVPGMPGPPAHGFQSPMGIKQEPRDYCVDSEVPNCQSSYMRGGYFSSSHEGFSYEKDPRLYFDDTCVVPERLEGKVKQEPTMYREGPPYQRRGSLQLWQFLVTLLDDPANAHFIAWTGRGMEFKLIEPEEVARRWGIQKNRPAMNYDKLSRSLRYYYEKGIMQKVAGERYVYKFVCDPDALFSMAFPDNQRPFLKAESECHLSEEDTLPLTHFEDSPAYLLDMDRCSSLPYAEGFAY
Sequence of SPIB (Q01892 whole entry): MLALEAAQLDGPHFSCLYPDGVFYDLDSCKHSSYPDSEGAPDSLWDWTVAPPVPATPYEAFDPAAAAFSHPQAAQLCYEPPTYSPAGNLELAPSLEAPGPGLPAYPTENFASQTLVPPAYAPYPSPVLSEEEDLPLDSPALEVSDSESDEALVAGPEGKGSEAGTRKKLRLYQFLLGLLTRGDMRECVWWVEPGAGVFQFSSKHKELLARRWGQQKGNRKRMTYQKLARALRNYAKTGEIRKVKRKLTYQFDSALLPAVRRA
Sequence of ELF1 (P32519 whole entry): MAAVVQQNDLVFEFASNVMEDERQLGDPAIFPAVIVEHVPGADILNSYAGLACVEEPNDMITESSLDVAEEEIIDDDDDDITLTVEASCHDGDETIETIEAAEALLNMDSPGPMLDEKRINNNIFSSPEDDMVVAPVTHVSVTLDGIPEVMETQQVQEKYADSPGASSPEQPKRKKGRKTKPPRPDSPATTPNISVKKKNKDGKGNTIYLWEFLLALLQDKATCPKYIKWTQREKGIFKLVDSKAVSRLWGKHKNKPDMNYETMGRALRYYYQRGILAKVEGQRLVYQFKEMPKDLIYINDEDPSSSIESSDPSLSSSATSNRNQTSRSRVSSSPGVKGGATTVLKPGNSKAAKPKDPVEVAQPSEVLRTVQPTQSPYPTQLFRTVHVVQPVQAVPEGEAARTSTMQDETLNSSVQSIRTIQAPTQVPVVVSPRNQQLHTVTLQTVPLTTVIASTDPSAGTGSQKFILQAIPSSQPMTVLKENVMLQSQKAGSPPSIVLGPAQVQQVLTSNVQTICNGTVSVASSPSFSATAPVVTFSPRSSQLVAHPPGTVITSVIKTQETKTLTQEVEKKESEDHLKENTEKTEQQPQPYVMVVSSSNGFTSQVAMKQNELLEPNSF

Question: What does the source list for GAACAT?
Answer: binding signal [1]: 1.01 fold enrichment (6-mer frequency, TF over GST control); binding signal [2]: 1.02 fold enrichment (6-mer frequency, TF over GST control); binding signal [3]: 1.09 fold enrichment (6-mer frequency, TF over GST control); binding signal [4]: 1.03 fold enrichment (6-mer frequency, TF over GST control); binding signal [5]: 1.02 fold enrichment (6-mer frequency, TF over GST control); binding signal [6]: 1.05 fold enrichment (6-mer frequency, TF over GST control); binding signal [7]: 1.04 fold enrichment (6-mer frequency, TF over GST control); binding signal [8]: 1.01 fold enrichment (6-mer frequency, TF over GST control); binding signal [9]: 1.16 fold enrichment (6-mer frequency, TF over GST control); binding signal [10]: 1.01 fold enrichment (6-mer frequency, TF over GST control); binding signal [11]: 1.12 fold enrichment (6-mer frequency, TF over GST control); binding signal [12]: 1.81 fold enrichment (6-mer frequency, TF over GST control); binding signal [13]: 1 fold enrichment (6-mer frequency, TF over GST control); binding signal [14]: 1.01 fold enrichment (6-mer frequency, TF over GST control); binding signal [15]: 1.06 fold enrichment (6-mer frequency, TF over GST control); binding signal [16]: 1.03 fold enrichment (6-mer frequency, TF over GST control)
